Assay results reported in PubChem BioAssay AID2751 (The Scripps Research Institute Molecular Screening Center, 2010).
About 2,200 (0.69%) of roughly 320,000 compounds were called active. The entries come from a sample that favours actives as a whole. Values without a mark were called inactive. Rule as the data show it: active = inhibition above about 43%; inactive = the rest.

Biological target: Prolyl endopeptidase-like (Homo sapiens) (UniProt Q4J6C6)
Experiment: PREPL enzyme inhibitors, primary screen, biochemical, fluorescence polarization (AID 2751);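 also: 0% = enzyme with DMSO and 100% = wells lacking enzyme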
Conditions: recombinant PREPL, fluorescence polarization activity-based probe; at 5.96 µM; stronger effect = higher value

Chain of Prolyl endopeptidase-like (Homo sapiens) (Q4J6C6 whole entry, looked up): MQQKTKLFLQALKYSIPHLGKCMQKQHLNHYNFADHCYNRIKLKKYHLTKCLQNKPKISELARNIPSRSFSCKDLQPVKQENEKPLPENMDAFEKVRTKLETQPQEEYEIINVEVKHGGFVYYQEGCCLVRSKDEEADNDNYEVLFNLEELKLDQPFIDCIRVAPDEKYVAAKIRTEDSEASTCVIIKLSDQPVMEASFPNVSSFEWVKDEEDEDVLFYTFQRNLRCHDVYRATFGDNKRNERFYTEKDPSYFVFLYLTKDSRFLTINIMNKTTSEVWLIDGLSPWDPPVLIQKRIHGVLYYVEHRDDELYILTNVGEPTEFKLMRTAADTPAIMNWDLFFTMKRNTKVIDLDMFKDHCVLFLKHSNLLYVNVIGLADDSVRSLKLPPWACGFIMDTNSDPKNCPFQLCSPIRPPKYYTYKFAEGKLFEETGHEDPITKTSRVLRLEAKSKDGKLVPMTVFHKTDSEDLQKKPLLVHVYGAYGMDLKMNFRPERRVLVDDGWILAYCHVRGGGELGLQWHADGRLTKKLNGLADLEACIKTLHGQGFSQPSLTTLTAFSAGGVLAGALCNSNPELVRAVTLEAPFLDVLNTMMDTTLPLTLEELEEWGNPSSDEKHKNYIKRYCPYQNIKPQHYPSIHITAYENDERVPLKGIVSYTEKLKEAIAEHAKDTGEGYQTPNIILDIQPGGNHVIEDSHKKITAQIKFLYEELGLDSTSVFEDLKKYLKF

| SMILES | inhibition |
| --- | --- |
| COC(=O)C(c1ccccc1)N1CCCCCC1 (stereo not given) | 1.34% |
| CCOc1cccc(=NC2CCCCC2)c2c(C)[nH]c(C)c12 | 52.1% (active) |
| O=C(N/N=C/c1c(O)n(C2CC2)c(=S)[nH]c1=O)c1ccccc1Cl | -3.24% |
| COC(=O)N(c1ccc(OC)cc1)P1(=S)OCCC(C)O1 (stereo not given) | 8.63% |
| O=C(NCC(c1cccnc1)N1CCN(c2ccccc2)CC1)Oc1ccccc1 (stereo not given) | 46.3% (active) |
| Cc1c(Oc2cc(NN3CCCCC3)c([N+](=O)[O-])cc2[N+](=O)[O-])cccc1[N+](=O)[O-] | 4.76% |
| COc1ccc(C2NCc3ccc4c(c3-n3cccc32)OCO4)cc1OC (stereo not given) | -15.2% |
| Cc1nc2ccccn2c1P(=S)(N1CCCCC1)N1CCCCC1 | -7.5% |
| O=C(O)C1CSC(c2cccnc2)N1 (stereo not given) | 3.28% |
| CCN(CC)C(=O)c1ccc(NC(=O)c2cc(-n3cnnc3)ccc2Cl)cc1 | 15.1% |
| COc1ccc2[nH]c3c(c2c1)CCN[C@H]3C | 48.8% (active) |
| COc1ccccc1N1CCN(C(CNC(=O)Oc2ccccc2)c2cccnc2)CC1 (stereo not given) | 1.24% |
| N[C@@H](Cc1c[nH]c2ccccc12)c1nnc(SCc2c(F)cccc2Cl)o1 | 2.17% |
| Cn1c(O)c(C=NCCCC(=O)O)c(=O)n(C)c1=O | -8.04% |
| CCOc1ccc(-c2cc(C)[n+](CCN(CC)CC)c(-c3ccc(OCC)cc3)c2)cc1 | 10.9% |
